HP1b binding inh: inhibitors of HP1-beta chromodomain binding to methylated histone tails; P83916; AlphaScreen HP1-beta / biotin-H3K9me3 peptide binding; Potency, µM (highest dose often 114 µM), for inactives: top-dose activity change, negative = inhibition, hits mostly inhibitors; 0.56% of 390,000 active; AID 540317; also: nearly all actives have a fitted effect of over 70% in size
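AlphaScreen: HP1-beta (50 nM) preformed 30 min with biotin-H3(1-18)K9me3 peptide (50 nM) in PBS pH 7.4, 0.01% Tween-20. Compound added for 30 min at RT, then streptavidin donor/nickel chelate acceptor beads (10 ug/mL) for 30 min.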
BAZ2B inh: inhibitors of human BAZ2B bromodomain; Q9UIF8; AlphaScreen BAZ2B-H3K14Ac peptide displacement; Potency, µM (series often up to 114 µM), inactives show top-dose activity change, negative = inhibition, most hits filed as inhibitors; 4.4% of 360,000 active; also: % is scaled to controls: 0 for no effect and ±100 for the full control effect; nearly all actives have a fitted effect of over 60% in size
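AlphaScreen displacement of biotin-H3(5-23)K14Ac peptide (50 nM final) from BAZ2B (50 nM final) in PBS pH 7.4, 0.01% Tween-20; complex preformed 30 min RT, then compounds (top 110 uM) 30 min RT, beads 20 min dark.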
G9a block: G9a (human) methyltransferase inhibition. Q96KQ7. Potency, µM (highest dose often 102 µM), for inactives: at the highest dose activity, negative = inhibition, usual class: inhibitors. G9a H3K9 monomethylation, AlphaScreen, 2 h. 8.8% of 350,000 active; also: % is scaled to controls: 0 for no effect and ±100 for the full control effect; nearly all actives have a fitted effect of over 75% in size
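Quantitative HTS format: methyltransferase activity on a biotin-tagged H3K9 peptide is measured by AlphaScreen, using a rabbit anti-monomethyl-H3K9 antibody with streptavidin donor and anti-IgG acceptor beads. Final levels are 20 nM enzyme, 500 nM peptide, 20 uM SAM; 2 h RT.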
Sfp inh: inhibitors of Bacillus subtilis Sfp phosphopantetheinyl transferase | Q9F4F7 | Biochemical Sfp PPTase activity, qHTS | Potency, µM, inactives show largest response in the series, negative = inhibition, most hits filed as inhibitors | 3.5% of 310,000 active | AID 1490;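 also: the enzyme is Sfp with the accession as filed and its product quenches rhodamine fluorescence; 0% = enzyme reaction without inhibitor and -100% = no enzyme wells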
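Reaction rates are the 30-min fluorescence difference (ex 525, em 598 nm) in wells containing 15 nM Sfp, 5 uM rhodamine-CoA and 12.5 uM BHQ-2-YbbR at pH 7.6 with 10 mM MgCl2.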
JMJD2A Tudor inh: JMJD2A Tudor domain (human) inhibition; O75164; AlphaScreen JMJD2A-Tudor / H3K4me3 peptide binding; Potency, µM (highest dose often 114 µM), inactives show top-dose activity change, negative = inhibition, most hits filed as inhibitors; 4.4% of 390,000 active; also: % is scaled to controls: 0 for no effect and ±100 for the full control effect; nearly all actives have a fitted effect of over 50% in size
The depositor's hits bear a star; u = inconclusive; x = no result shown; ! = not active in a repeat; [ ] = remark or other dose. Shown are actives, neighbours in structure and some others; about 12% of the full set was active somewhere. Calls follow the shape of the dose curve; as a rule, active = well fitted curve in the direction sought with a large enough effect; inconclusive = small, poorly fitted or top-dose-only effect, or another doubt; inactive = no such curve, though single readings can be large; an effect the other way counts as inactive or inconclusive. Potency is read from the fitted curve at half-maximal effect.

SMILES	HP1b binding inh	BAZ2B inh	G9a block	Sfp inh	JMJD2A Tudor inh
CC(NNC(=S)N1CCN(c2ccccn2)CC1)c1nccc2ccccc12 (configuration not stated)	25µM*	x	x	x	20µM*
CC1(C)Cc2ccccc2-c2n[nH]c(=S)n21	-2%	-16%	13µM*	45µM*	3.2µM*
Cc1ccnc2c1ccc1ccccc12	78%	43%	65%	14%	17%
CC(NC(=O)CN1CCN(c2cccc(Cl)c2)CC1)c1ccccc1 (configuration not stated)	6%	6%	x	-1%	-12%
CCOC(=O)CSc1nnc(NC(=O)NC(C)C)s1	22%	-17%	-35%	20%	-10%
O=C(O)c1ccc(-c2ccc(-c3ccccc3)cc2)s1	x	50µM*	u	4%	x
Cc1nc2sc(C(N)=O)c(N)c2c2c1CCCC2	40%	-17%	u	79µM*	-2%
Cc1ccc(-c2n[nH]c(=S)n2/N=C/c2sccc2C)cc1	7%	-13%	0.63µM*	-6%	-22%
O=C1C(=O)c2ccccc2C(O)=C1c1cccc([N+](=O)[O-])c1	u	u	56µM*	16%	-28%
Cc1ccc(Cl)cc1NC(=O)c1sc(-n2nc(C)c(Cc3ccc4c(c3)OCO4)c2C)nc1C	33%	-34%	-24%[59 µM]	x	-7%
COC(=O)c1ccc2c(CCO)c[nH]c2c1	38%	-4%[57.1 µM]	3%	8%	-10%
COc1ccccc1NC(=O)c1cc2c(=O)n(C)c3ccccc3c2n1C	20%	-1%	u	-22%	-18%
COc1cc2c3c(c1OC)-c1cc4c(cc1CC3(C#N)N(C(=O)c1ccccc1)CC2)OCO4 (configuration not stated)	2%	x	x	x	-26%
COc1ccc(CC(=O)Nc2nc3c(s2)CC(C)CC3)cc1 (configuration not stated)	12%	-35%	-28%[59 µM]	x	u
CCOc1ccc(NC(=S)NCc2ccc3[nH]c(C)cc3c2)cc1	-15%	x	u	-13%	50µM*
CCc1nnc(NC(=O)c2cccc(OC)c2)s1	41%	-3%	-3%[59 µM]	-5%	-14%
CC(=O)Nc1cccc(NC(=S)Nc2ccc(F)c(Cl)c2)c1	12%	-20%	u	35µM*	-34%
COc1ccc(S(=O)(=O)Cc2ccc(C(=O)N3CCN(c4ccc(Cl)cc4)CC3)o2)cc1	29%	-10%	u	-3%	-27%
Cc1cc(C)c(N(CC(=O)NCc2ccccc2)C(=O)c2csnn2)c(C)c1	15%	1%	1%[59 µM]	9%	-5%
Nc1c(Cl)ncnc1Nc1ccc(C(=O)O)cc1	28%	x	x	x	13µM*
COc1ccc(N2CCN(C(c3cccs3)C(C)NC(=O)c3ccco3)CC2)cc1 (configuration not stated)	-15%	u	3.5µM*	-2%	u
COc1ccc(NC(=S)NC23CN4CN(CN(C4)C2)C3)c(OC)c1	-4%	-7%	u	-3%	-31%
OC(CN1C2=NCCCN2c2ccccc21)c1ccc(Cl)cc1 (configuration not stated)	39%	-5%	-4%	4%	-22%
Clc1ccc(C=NN2CCCCCC2)cc1	-33%	x	x	x	35µM*
O=C1CN(C(=S)Nc2ccccc2Cl)CCN1	39%	-28%	45µM*	45µM*	-8%
COc1ccc(NC(=S)N(Cc2ccc(N(C)C)cc2)Cc2ccco2)cc1	u	32µM*	u	-7%	50µM*
Cc1cc(Nc2ccccc2)c2c([N+](=O)[O-])c(C)cc(C)c2n1	40µM*	32µM*	22µM*	-4%	25µM*

High-throughput results deposited in PubChem BioAssay by National Center for Advancing Translational Sciences (NCATS).
